# Where “and” joins values, the source holds several entries; their conditions need not be identical. Identical values can stand only once.
# Test system: HL-1
# Assay: cardiomyocyte survival under oxidative or metabolic stress – cell-based, panel, H9c2 and HL-1, ATP luminescence, set 2, SAR follow-up (AID 651871);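 further: cells exposed to stressor for 2 h before ATP readout; reference of the scale not given here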
# Details: H9c2/HL-1 cardiomyocytes, 2-deoxyglucose stress, with 2-deoxyglucose; run 7, at 79 µM (top of the series)
row,Compound,activity (protection/inhibition)
1,COc1ccc2nc(-c3cc(OC)c(OC)c(OC)c3)cc(C(=O)NCC(=O)Nc3ccc(C(C)=O)cc3)c2c1,38%
2,CCOC(=O)c1cccc(NC(=O)CNC(=O)c2cc(-c3cc(OC)c(OC)c(OC)c3)nc3ccccc23)c1,54.3%
3,COc1ccc2c(c1OC)C(=O)N1c3ccccc3C(=O)N(Cc3cccc(Cl)c3Cl)C21 (stereo not drawn),48.9% and 20.1% and -9.92%
